Data from PubChem BioAssay (NCATS).
The source made the active and inactive calls. The call rests on the fitted dose curve.

Test: qHTS drug screen for cell cycle checkpoint inhibitors in PARPi-resistant BRCA-mutant ovarian cancer cell lines. (AID 1963452)
Settings: PEO1/OlaR viability, CellTiter-Glo luminescence, 96 h; for Z-AUC: stronger effect = lower value
Source text: Women's Malignancies Branch, Center for Cancer Research (CCR),
National Cancer Institute (NCI), National Institutes of Health (NIH), Bethesda, MD
Poly (ADP-ribose) polymerase inhibitors (PARPis) have changed the treatment paradigm in breast cancer gene (BRCA) - mutant high-grade serous ovarian carcinoma (HGSC). However, most patients eventually develop resistance to PARPis, highlighting an unmet need for improved therapeutic strategies. Using high-throughput drug screens, we identified ataxia telangiectasia and rad3-related protein/checkpoint kinase 1 (CHK1) pathway inhibitors as cytotoxic and further validated the activity of the CHK1 inhibitor (CHK1i) prexasertib in PARPi-sensitive and -resistant BRCA-mutant HGSC cells and xenograft mouse models. CHK1i monotherapy induced DNA damage, apoptosis, and tumor size reduction. We then conducted a phase 2 study (NCT02203513) of prexasertib in patients with BRCA-mutant HGSC. The treatment was well tolerated but yielded an objective response rate of 6% (1 of 17; one partial response) in patients with previous PARPi treatment. […] BRCA reversion mutation in previously PARPi-treated BRCA-mutant patients was not associated with resistance to CHK1i.
Among others, 1082 oncology drugs, both approved and investigational, were prioritized based on their status in clinical trial development. […] Drugs with average Z-AUC values less than -1.0 in all three cell lines were classified as "hits" resulting in 151 oncology drug hits. The screen also confirmed cross-resistance between olaparib and other PARPis (rucaparib, niraparib, and talazoparib) in PARPi-resistant PEO1/OlaR and PEO4.
[1] G. L. Lin, K. M. Wilson, M. Ceribelli, B. Z. Stanton, P. J. Woo, S. Kreimer, E. Y. Qin, X. Zhang, J. Lennon, S. Nagaraja, P. J. Morris, M. Quezada, S. M. Gillespie, D. Y. Duveau, A. M. Michalowski, P. Shinn, R. Guha, M. Ferrer, C. Klumpp-Thomas, S. Michael, C. McKnight, P. Minhas, Z. Itkin, E. H. Raabe, L. Chen, R. Ghanem, A. C. Geraghty, L. Ni, K. I. Andreasson, N. A. Vitanza, K. E.Warren, C. J. Thomas, M. Monje, Therapeutic strategies for diffuse midline glioma from high-throughput combination drug screening. Sci. Transl. Med. 11, (2019).
[2] T. M. Yamamoto, A. McMellen, Z. L. Watson, J. Aguilera, R. Ferguson, E. Nurmemmedov, T. Thakar, G. L. Moldovan, H. Kim, D. M. Cittelly, A. M. Joglar, E. P. Brennecke, H. Wilson, K. Behbakht, M. J. Sikora, B. G. Bitler, Activation of Wnt signaling promotes olaparib resistant ovarian cancer. Mol. Carcinog. 58, 1770 - 1782 (2019).
PROTOCOL TABLE (as described by Inglese J, Shamu CE and Guy RK. 2007)
SEQUENCE No. (e.g., 1, 2, 3, etc.); […] (e.g., Cells, Incubation, Reagent, etc.); VALUE; DESCRIPTION.
1; Compounds; 20nL; 1536-well white tissue culture-treated plates.
2; Cells; 5 uL; PEO1, PEO4, and PEO1/OlaR cells at 600 cells per well.
3; Incubation; 96 hr; 37C, 95% humidity, 5% CO2.
4; Reagent; 3 uL; CellTiter-Glo (Promega).
5; Incubation; 15 min; room temperature.
6; Detection; Luminescence, PHERAstar (BMG Labtech) plate reader.
NOTES (numbers refer to Sequence numbers above)
1. MIPE 5.0 compounds were acoustically dispensed by Echo Acoustic Liquid Handler (Beckman Coulter Life Sciences). Each compound was plated at an 11-point concentration range with 1:3 dilution. Bortezomib, a proteasome inhibitor (final concentration, 20 uM), was used as a positive.
2. PEO1, PEO4, and PEO1/OlaR were trypsinized and dispensed in 5 uLof growth medium using a Multidrop Combi dispenser at a density of 600 cells per well to allow compounds to be present during the exponential growth phase.
3. Plates were incubated for 96 hours at standard incubator conditions and covered by a stainless steel gasketed lid to prevent evaporation.
4. Three microliters of CellTiter-Glo (Promega) were added to each well.
5. Plates were incubated at room temperature for 15 min with a stainless-steel lid in place.
6. Luminescence readings were taken using PHERAstar (BMG Labtech). […]

[1] = measured here: PEO1 parental Z-AUC
Potency means the concentration at half of the fitted maximal effect.

Structure (SMILES) | Potency | Z-AUC [1] | Z-AUC (measured here: PEO4 Z-AUC) | Z-AUC
CC(C)C[C@H](NC(=O)[C@H](Cc1ccccc1)NC(=O)c1cnccn1)B(O)O | 9.8 nM (active) | -3.19 | -2.39 | 
CN(C)c1ccc(O)c2c1C[C@H]1C[C@H]3[C@H](N(C)C)C(=O)C(C(N)=O)=C(O)[C@@]3(O)C(=O)C1=C2O |  | 0.206 | 0.369 | 0.306 (inactive)
Nc1ncn([C@H]2C[C@H](O)[C@@H](CO)O2)c(=O)n1 |  | -0.11 | -0.207 | 1.63 (inactive)
O=C(NCCO[N+](=O)[O-])c1cccnc1 |  | -0.487 | -0.272 | -0.64 (inactive)
Cc1cccc(-c2[nH]ncc2-c2ccc3ncccc3n2)n1 |  | 0.556 | 0.305 | -0.435 (inactive)
NNc1nncc2ccccc12 |  | 0.709 | 0.892 | 0.571 (inactive)
C[C@@H](N)C1CCC(C(=O)Nc2ccncc2)CC1 (some centres not stated) |  | 0.543 | 0.552 | 0.275 (inactive)
Nc1cc(C(Cl)=C(Cl)Cl)c(S(N)(=O)=O)cc1S(N)(=O)=O |  | 1.19 | 1.34 | 1.44 (inactive)
Cc1ncc([N+](=O)[O-])n1CC(C)O (configuration not stated) |  | 1.06 | 0.768 | 0.202 (inactive)
CCCS(=O)c1ccc2nc(NC(=O)OC)[nH]c2c1 (configuration not stated) |  | -0.314 | 0.468 | -0.279 (inactive)
C=C(c1ccc(C(=O)O)cc1)c1cc2c(cc1C)C(C)(C)CCC2(C)C |  | 0.659 | 0.161 | 1.36 (inactive)
CCCCC(CC)COC(=O)C(C#N)=C(c1ccccc1)c1ccccc1 (configuration not stated) |  | -0.152 | 0.0622 | 0.188 (inactive)
CS(=O)(=O)OCCCCOS(C)(=O)=O |  | 0.976 | 1.46 | 0.989 (inactive)
CC1(C)CCC(C)(C)c2cc(NC(=O)c3ccc(C(=O)O)cc3)ccc21 |  | 0.445 | -0.341 | 0.358 (inactive)
